Eight compounds from PubChem BioAssay (Tox21) can be followed below.

Unmarked numbers belong to inactive results. Results filed as inconclusive are left out. Calls of active or inactive are those of the source. Unless noted, the call rests on the fitted dose curve.

Experiment [1] is described as follows: Nuclear factor erythroid 2-related factor 2/antioxidant responsive element (Nrf2/ARE) small molecule agonists: qHTS cell viability counter screen in human keratinocytes (AID 1919968; active means well fitted curve in the direction sought with a large enough effect in the repeat runs; an effect the other way counts as inactive or inconclusive; further: nearly all actives have a fitted effect of over 55% in size). In a few lines: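 After a 5 h attachment period, ARE-reporter keratinocytes were dosed with compounds in DMSO and then cultured 23 h at 37 C. Cell viability came from CellTiter-Fluor signal read after a further 1 h.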
A general note: Quantitative high-throughput screening tests each substance at several concentrations.

The nature of experiment [2]: Nuclear factor erythroid 2-related factor 2/antioxidant responsive element (Nrf2/ARE) small molecule agonists: luciferase reporter gene qHTS assay in human keratinocytes (AID 1919969). Further: nearly all actives have a fitted effect of over 35% in size. Background: A reporter such as luciferase makes a cellular process visible.
For experiment [3], the target named is Gonadotropin-releasing hormone receptor (Homo sapiens) (UniProt P30968). Description: Human gonadotropin-releasing hormone receptor (GnRHR) small molecule agonists, calcium flux assay in GnRHR-HEK293 cells (AID 1920063). Further: nearly all actives have a fitted effect of over 35% in size. In a few lines:
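We seeded human GnRHR-expressing HEK293 cells for 18 hours, loaded them with calcium dye for an hour at 37 C, added test compounds, and recorded fluorescence intensity kinetically for three minutes.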

Experiment [4] concerns the target KiSS-1 receptor (Homo sapiens) (UniProt Q969F8). Description: Human kisspeptin (KISS1R) small molecule agonists, calcium flux assay in KISS1R-HEK293 cells (AID 1920064; active means well fitted curve in the direction sought with a large enough effect in the repeat runs; an effect the other way counts as inactive or inconclusive). An outline of the steps:
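Kinetic calcium assay, 1 s sampling over 3 min at Ex/Em 480/540, in HEK293 cells engineered with human KISS1R; compounds delivered in DMSO after 1 h dye loading.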
Background: Calcium flux is commonly read through the fluorescence of an indicator in the cells.

The nature of experiment [5]: G protein-coupled receptor (GPCR) small molecule agonists, calcium flux assay: HEK293 wild type cell line counter screen (AID 1920065). In a few lines: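 Calcium-sensitive dye, loaded 1 h at 37 C into cells cultured 18 h, reports compound-evoked calcium release as fluorescence (Ex/Em 480/540), measured over 3 min. Agonist mode; 15-point titrations, triplicate.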
Experiment [6] is described as follows: p53 small molecule agonists, cell-based qHTS assay with human liver microsomes (AID 1963577). In a few lines:
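Compounds act here after metabolic activation: human liver microsomes and NADPH, both at 0.5 mg/mL final, were co-added to p53RE-bla cells. Incubation ran 16 h at 37 C, followed by LiveBLAzer detection.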

Experiment [7] is described as follows: p53 small molecule agonists, cell-based qHTS assay with rat liver microsomes (AID 1963578). An outline of the steps:
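Read-out is beta-lactamase reporter fluorescence (LiveBLAzer, 2 h, room temperature, dark) in p53RE-bla cells treated 16 h at 37 C with compound, rat liver microsomes and NADPH, both 0.5 mg/mL final.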

The nature of experiment [8]: p53 small molecule agonists, cell-based qHTS assay: qHTS cell viability counter screen (AID 1963581). Further: nearly all actives have a fitted effect of over 45% in size. An outline of the steps: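 Following 5 h attachment, HCT-116 p53RE-bla cells took up compound for 16 h at 37 C; the reporter was read with B/G FRET substrate (2 h RT), and viability then via CellTiter-Glo ATP luminescence.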
Experiment [9] can be described thus: p53 small molecule agonists, cell-based qHTS assay (AID 1963582; active means well fitted activation curve with a large enough effect in the signal ratio in the repeat runs, not every such curve was filed as active; the % refers to the signal ratio). In a few lines:
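In this cell-based concentration-response screen, a p53 response element drives beta-lactamase; cells received DMSO-borne compounds after 5 h culture and were incubated a further 16 h before FRET substrate development.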

Experiment [10] has as its target 5-hydroxytryptamine receptor 2A (Homo sapiens) (UniProt P28223). Description: 5-hydroxytryptamine receptor 2A (HTR2A) small molecule antagonists, cell-based qHTS assay (AID 1963586). Further: nearly all actives have a fitted effect of over 45% in size. An outline of the steps: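 Antagonist-mode intracellular calcium assay: DOI (4 nM) added after 5 min compound pre-incubation at room temperature to dye-loaded HTR2A-CHO cells. Fluorescence followed for 3 min, sampled every second.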

For experiment [11] the target is unchanged. Description: 5-hydroxytryptamine receptor 2A (HTR2A) small molecule agonists, cell-based qHTS assay (AID 1963587). Further: nearly all actives have a fitted effect of over 30% in size. An outline of the steps:
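HTR2A-CHO cells, plated 18 h at 37 C/5% CO2, dye-loaded 1 h at 37 C; compounds in DMSO added by pin tool (agonist mode). Intracellular calcium flux read as kinetic fluorescence on FDSS over 2 min at 1 s intervals.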

For experiment [12], the target named is Muscarinic acetylcholine receptor M1 (Homo sapiens) (UniProt P11229). In words: Cholinergic receptor muscarinic 1 (CHRM1) small molecule antagonists, cell-based qHTS assay (AID 1963588). Further: nearly all actives have a fitted effect of over 40% in size. Further: potency means the concentration at half of the fitted maximal effect. In a few lines: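 CHRM1-CHO calcium-flux assay, antagonist mode. Cells were seeded 18 h, dye-loaded 1 h at 37 C and given compound for 5 min at RT, then acetylcholine was added at 50nM. FDSS fluorescence was read 3 min; 15 concentrations, three runs.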

Experiment [13] has the same target. Description: Cholinergic receptor muscarinic 1 (CHRM1) small molecule agonists, cell-based qHTS assay (AID 1963589). Further: nearly all actives have a fitted effect of over 35% in size. In a few lines:
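Measures agonist-induced intracellular calcium rise. Stable human CHRM1 CHO line, 1 h dye load at 37 C, compounds from DMSO, kinetic fluorescence read.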

Experiment [14] is described as follows: cAMP Responsive Elements (CRE) small molecule agonists, cell-based qHTS assay (AID 1963590). An outline of the steps:
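A CRE-responsive beta-lactamase reporter in HEK 293T cells was used. Treatment ran 3 h at 37 C; detection used LiveBLAzer B/G FRET substrate for 2 h at room temperature.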

Experiment [15] can be described thus: cAMP Responsive Elements (CRE) small molecule antagonists, cell-based qHTS assay (AID 1963591; active means well fitted inhibition curve with a large enough effect in the signal ratio in the repeat runs, not every such curve was filed as active; the % refers to the signal ratio). An outline of the steps:
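HEK293T cells carrying a CRE-driven beta-lactamase reporter receive compound and NKH477 (0.25 uM final) for 3 h. Fluorescence from LiveBLAzer B/G FRET substrate is read after 2 h at room temperature.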

The target of experiment [16] is Beta-2 adrenergic receptor (Homo sapiens) (UniProt P07550). In words: Adrenergic beta2 receptor (ADRB2) small molecule antagonists, cell-based qHTS assay (AID 1963592). Further: series mostly up to about 92 µM; nearly all actives have a fitted effect of over 50% in size. An outline of the steps: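 Cells (CHO, stable ADRB2 overexpression) incubated 18-20hr at 37C; compounds added from DMSO; agonist mix (1nM isoproterenol, 100uM IBMX, 25uM Ro-20-1724) added; 0.5hr RT; d2-cAMP and anti-cAMP-cryptate added; 1hr RT; 665/615 nm read.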

The target of experiment [17] is D(2) dopamine receptor (Homo sapiens) (UniProt P14416). Description: Dopamine D2 receptor (DRD2) small molecule agonists, cell-based qHTS assay (AID 1963594). Further: nearly all actives have a fitted effect of over 35% in size. Further: potency means the concentration at half of the fitted maximal effect. In a few lines: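 HEK293 cells stably expressing DRD2 were cultured 24 h at 37 C, then given Ro20-1724 (0.1 mM final) and compounds for 10 min at room temperature. NKH477 (200nM) was then added for 30 min. cAMP was read by HTRF.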

Experiment [18] shares this target. In words: Dopamine D2 receptor (DRD2) small molecule antagonists, cell-based qHTS assay (AID 1963595; active means well fitted inhibition curve with a large enough effect in the signal ratio in the repeat runs, with a control signal flat; the % refers to the signal ratio). An outline of the steps: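 DRD2-HEK293; 0.1 mM Ro20-1724; cpd 10 min RT; NKH477 200 nM + quinpirole 12 nM, 30 min RT; HTRF cAMP (cAMP-d2/anti-cAMP cryptate), 665/620 nm ratio after 1 h.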
The nature of experiment [19]: p53 small molecule agonists, cell-based qHTS assay with human liver microsomes: qHTS cell viability counter screen (AID 1963579). Further: nearly all actives have a fitted effect of over 45% in size. An outline of the steps:
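Cells carrying the p53 response-element beta-lactamase reporter are treated for 16 h at 37 C with test compounds in the presence of human liver microsomes and NADPH (both 0.5 mg/mL final); ATP-based CellTiter-Glo luminescence then reports viability.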

Experiment [20] is described as follows: p53 small molecule agonists, cell-based qHTS assay with rat liver microsomes: qHTS cell viability counter screen (AID 1963580). Further: nearly all actives have a fitted effect of over 45% in size. In a few lines: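 In HCT-116 cells carrying a p53 response element-bla reporter, compounds were metabolically activated in situ by rat liver microsomes with NADPH over 16 h. Cell ATP content then served as the cytotoxicity measure.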

Sequence of Gonadotropin-releasing hormone receptor (Homo sapiens) (P30968 whole entry, looked up): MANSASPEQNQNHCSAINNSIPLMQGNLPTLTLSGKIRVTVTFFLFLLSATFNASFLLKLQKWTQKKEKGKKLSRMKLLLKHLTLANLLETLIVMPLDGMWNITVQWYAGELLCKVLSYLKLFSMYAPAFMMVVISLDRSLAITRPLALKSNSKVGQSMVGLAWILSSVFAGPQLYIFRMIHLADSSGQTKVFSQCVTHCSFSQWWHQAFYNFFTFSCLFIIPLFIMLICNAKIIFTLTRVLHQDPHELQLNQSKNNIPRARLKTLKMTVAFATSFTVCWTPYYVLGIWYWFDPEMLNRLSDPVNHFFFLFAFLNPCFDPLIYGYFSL
Sequence of Beta-2 adrenergic receptor (Homo sapiens) (P07550 whole entry, looked up): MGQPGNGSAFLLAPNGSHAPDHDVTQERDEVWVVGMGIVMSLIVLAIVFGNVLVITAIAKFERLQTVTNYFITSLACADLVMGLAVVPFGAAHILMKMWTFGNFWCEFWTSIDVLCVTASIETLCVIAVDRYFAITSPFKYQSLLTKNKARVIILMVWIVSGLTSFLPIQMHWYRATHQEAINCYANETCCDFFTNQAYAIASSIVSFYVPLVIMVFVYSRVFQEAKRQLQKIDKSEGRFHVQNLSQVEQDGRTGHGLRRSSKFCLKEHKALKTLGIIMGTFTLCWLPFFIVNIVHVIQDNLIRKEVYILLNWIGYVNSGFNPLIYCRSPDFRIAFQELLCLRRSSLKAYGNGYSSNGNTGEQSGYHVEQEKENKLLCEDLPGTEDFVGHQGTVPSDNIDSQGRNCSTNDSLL
Sequence of Muscarinic acetylcholine receptor M1 (Homo sapiens) (P11229 whole entry, looked up): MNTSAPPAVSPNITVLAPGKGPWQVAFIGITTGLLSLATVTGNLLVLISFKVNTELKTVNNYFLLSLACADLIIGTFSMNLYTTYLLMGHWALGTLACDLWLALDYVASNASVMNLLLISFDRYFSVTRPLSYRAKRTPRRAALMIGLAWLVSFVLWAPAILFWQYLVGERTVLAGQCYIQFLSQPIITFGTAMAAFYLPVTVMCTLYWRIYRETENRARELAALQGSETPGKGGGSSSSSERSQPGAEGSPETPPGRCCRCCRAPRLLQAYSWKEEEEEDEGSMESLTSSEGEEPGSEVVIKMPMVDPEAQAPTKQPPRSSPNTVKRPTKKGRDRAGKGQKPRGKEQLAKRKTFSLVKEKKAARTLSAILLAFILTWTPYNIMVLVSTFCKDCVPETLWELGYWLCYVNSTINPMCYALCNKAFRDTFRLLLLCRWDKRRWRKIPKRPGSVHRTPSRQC
Sequence of 5-hydroxytryptamine receptor 2A (Homo sapiens) (P28223 whole entry, looked up): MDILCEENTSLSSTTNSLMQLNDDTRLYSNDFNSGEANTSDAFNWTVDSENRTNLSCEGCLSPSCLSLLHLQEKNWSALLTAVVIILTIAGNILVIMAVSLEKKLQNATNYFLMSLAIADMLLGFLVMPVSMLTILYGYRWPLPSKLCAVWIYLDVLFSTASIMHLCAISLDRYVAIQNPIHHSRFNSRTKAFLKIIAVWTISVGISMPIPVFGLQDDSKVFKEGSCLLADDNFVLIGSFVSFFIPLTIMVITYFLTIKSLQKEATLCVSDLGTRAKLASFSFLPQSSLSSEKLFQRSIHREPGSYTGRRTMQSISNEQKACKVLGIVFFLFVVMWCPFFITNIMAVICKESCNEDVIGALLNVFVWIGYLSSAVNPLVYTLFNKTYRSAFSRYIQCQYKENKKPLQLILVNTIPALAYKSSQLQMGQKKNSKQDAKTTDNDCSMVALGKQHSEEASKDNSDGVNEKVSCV
Sequence of D(2) dopamine receptor (Homo sapiens) (P14416 whole entry, looked up): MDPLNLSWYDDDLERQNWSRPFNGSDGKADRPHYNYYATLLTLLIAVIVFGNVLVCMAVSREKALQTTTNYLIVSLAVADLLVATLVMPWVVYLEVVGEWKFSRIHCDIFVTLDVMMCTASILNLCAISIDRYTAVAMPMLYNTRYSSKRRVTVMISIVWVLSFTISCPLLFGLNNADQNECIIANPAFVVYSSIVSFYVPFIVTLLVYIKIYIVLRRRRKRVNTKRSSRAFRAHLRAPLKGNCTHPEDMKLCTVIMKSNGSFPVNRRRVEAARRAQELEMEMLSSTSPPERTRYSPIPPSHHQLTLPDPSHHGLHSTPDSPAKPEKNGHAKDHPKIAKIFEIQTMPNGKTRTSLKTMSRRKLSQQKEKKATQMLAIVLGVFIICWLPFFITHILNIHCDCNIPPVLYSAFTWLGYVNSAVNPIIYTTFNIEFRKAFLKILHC
Sequence of KiSS-1 receptor (Homo sapiens) (Q969F8 whole entry, looked up): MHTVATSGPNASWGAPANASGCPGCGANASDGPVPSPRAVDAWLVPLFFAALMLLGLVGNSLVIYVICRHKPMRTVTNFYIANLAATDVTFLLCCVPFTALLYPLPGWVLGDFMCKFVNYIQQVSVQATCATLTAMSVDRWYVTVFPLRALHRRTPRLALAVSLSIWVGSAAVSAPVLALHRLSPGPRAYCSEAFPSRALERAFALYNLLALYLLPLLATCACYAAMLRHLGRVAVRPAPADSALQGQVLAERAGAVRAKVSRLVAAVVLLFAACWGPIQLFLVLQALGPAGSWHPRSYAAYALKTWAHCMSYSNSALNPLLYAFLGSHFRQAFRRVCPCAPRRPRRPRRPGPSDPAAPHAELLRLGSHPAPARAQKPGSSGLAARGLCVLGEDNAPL

As to `CON(C)C(=O)Nc1ccc(Br)cc1`, the Potency entry in experiment [1], in [2], in [3], in experiment [4], in [5] and in experiment [6] was “inactive” in each case. Further, the Potency entry in [7], in experiment [8], in experiment [9], in experiment [10], in experiment [11] and in experiment [12] was “inactive” each time. Besides, the Potency result in experiment [13], in experiment [14], in [15], in [16], in [17] and in experiment [18] was “inactive” in each case.

Take `CC(CC(C(N)=O)(c1ccccc1)c1ccccc1)N(C)C` (stereo not drawn): the Potency result in [1], in experiment [2], in experiment [3], in experiment [4], in experiment [5] and in experiment [6] was “inactive” each time. Moreover, the Potency result in experiment [7], in experiment [9], in experiment [10], in experiment [11], in experiment [13] and in experiment [14] was “inactive” throughout. Further, the Potency entry in experiment [15], in [16], in experiment [17] and in experiment [18] was “inactive” in each case. Also, the Potency in experiment [12] was 0.0082 µM (active).

With `COC(=O)C(C)N(C(=O)c1ccco1)c1c(C)cccc1C` (stereo not drawn), the Potency result in [1], in experiment [2], in experiment [3], in [4], in experiment [5] and in experiment [6] was “inactive” each time. The Potency result in experiment [19], in [20], in experiment [8], in [9], in [10] and in experiment [11] was “inactive” in each case. Besides, the Potency result in [12], in [13], in experiment [14], in experiment [16] and in experiment [18] was “inactive” throughout.

Take `Clc1cccc(N2CCNCC2)c1`: the Potency entry in experiment [1], in experiment [2], in experiment [3], in experiment [4], in experiment [5] and in [6] was “inactive” each time. For the same compound, the Potency entry in experiment [19], in experiment [20], in experiment [8], in experiment [9], in experiment [12] and in [13] was “inactive” in each case. Besides, the Potency entry in experiment [14], in [15], in experiment [17] and in experiment [18] was “inactive” each time.

As to `CCO/N=C(\CC)C1=C(O)CC(c2c(C)cc(C)cc2C)CC1=O` (stereo not drawn), the Potency entry in [1], in experiment [2], in [3], in experiment [4], in experiment [5] and in experiment [6] was “inactive” in each case. In addition, the Potency entry in experiment [7], in experiment [20], in [10], in experiment [11], in experiment [13] and in experiment [16] was “inactive” in each case.

Take `COc1cc(C[C@@H](C)N)c(OC)cc1Br`: the Potency entry in experiment [1], in [2], in [3], in experiment [4], in [5] and in experiment [6] was “inactive” throughout. Besides, the Potency entry in [7], in experiment [8], in [10], in experiment [13], in experiment [14] and in [15] was “inactive” throughout. In addition, the Potency entry in experiment [18] is “inactive”. In addition, the Potency in experiment [12] was 17.2 µM (active); in [17], 3.96 µM (active).

Consider `Nc1ccc(Cl)cc1C(=O)c1ccccc1F`, for which the Potency entry in [1], in experiment [2], in experiment [3], in [4], in experiment [5] and in [6] was “inactive” throughout. The Potency entry in experiment [7], in experiment [20], in experiment [12], in experiment [13], in experiment [14] and in experiment [16] was “inactive” in each case. Besides, the Potency result in experiment [18] was “inactive”.

On to `COc1cc(CC(C)N)c(OC)cc1Br` (stereo not drawn), for which the Potency entry in [1], in experiment [2], in experiment [3], in experiment [4], in [5] and in [6] was “inactive” in each case. Also, the Potency entry in [7], in [8], in experiment [9], in experiment [10], in experiment [13] and in experiment [14] was “inactive” each time. Moreover, the Potency result in [15] is “inactive”. The Potency in [12] is 17.3 µM (active); in experiment [17] it was 20 µM (active).
